Measured values taken from PubChem BioAssay (NCI).
This is part of a sample that, as a whole, favours compounds with a hit. Of some 83,000 tested, about 20% had one in any assay.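 Assay: single dose, 48 h. Readout: percent growth (0 = no net growth; negative = cell death). Active: <10.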 A number with no mark means an inactive call. Activity calls are given as the source filed them.

How the values were obtained:
Experiment in all cases: NCI-60 one-dose screen, 48 h (100 = growth as untreated, 0 = no growth, -100 = all killed)
Conditions in all cases: 10 µM unless noted
SR leukemia = test system: SR leukemia
RPMI-8226 leukemia = test system: RPMI-8226 leukemia
OVCAR-8 ovarian = test system: OVCAR-8 ovarian
OVCAR-5 ovarian = test system: OVCAR-5 ovarian
OVCAR-4 ovarian = test system: OVCAR-4 ovarian
SK-OV-3 ovarian = test system: SK-OV-3 ovarian
IGROV1 ovarian = test system: IGROV1 ovarian
OVCAR-3 ovarian = test system: OVCAR-3 ovarian
HS 578T breast = test system: HS 578T breast
NCI/ADR-RES ovarian = test system: NCI/ADR-RES ovarian
T-47D breast = test system: T-47D breast
BT-549 breast = test system: BT-549 breast
MDA-MB-435 melanoma = test system: MDA-MB-435 melanoma
SW-620 colon = test system: SW-620 colon
MCF7 breast = test system: MCF7 breast
HCT-116 colon = test system: HCT-116 colon
HCC-2998 colon = test system: HCC-2998 colon
KM12 colon = test system: KM12 colon
MDA-MB-468 breast = test system: MDA-MB-468 breast

C=C1CCC2C3(C)COC(c4ccc(F)cc4)OC3CCC2(C)C1C/C=C1/C(=O)OCC1O (stereo unspecified)
growth (SR leukemia): 7.55% (active) | growth (RPMI-8226 leukemia): 6.7% (active) | growth (OVCAR-8 ovarian): -61.5% (active) | growth (OVCAR-5 ovarian): -6.07% (active) | growth (OVCAR-4 ovarian): 0.389% (active) | growth (SK-OV-3 ovarian): 40.5% | growth (IGROV1 ovarian): -26.3% (active) | growth (OVCAR-3 ovarian): -82% (active) | growth (HS 578T breast): -5.65% (active) | growth (NCI/ADR-RES ovarian): -22.4% (active) | growth (T-47D breast): -16.5% (active) | growth (BT-549 breast): -85.8% (active) | growth (MDA-MB-435 melanoma): -35.5% (active) | growth (SW-620 colon): -69.8% (active) | growth (MCF7 breast): -30.7% (active) | growth (HCT-116 colon): -74.2% (active) | growth (HCC-2998 colon): -69.7% (active) | growth (KM12 colon): -44.7% (active) | growth (MDA-MB-468 breast): -50.5% (active)

COc1cc(C2CC(c3cc(OC)c(OC)c(OC)c3)=NN2C(C)=O)ccc1OCc1ccc(F)cc1 (stereo unspecified)
growth (SR leukemia): 39.7% | growth (RPMI-8226 leukemia): 36.6% | growth (OVCAR-8 ovarian): 61.9% | growth (OVCAR-5 ovarian): 57.8% | growth (OVCAR-4 ovarian): 42.1% | growth (SK-OV-3 ovarian): 80.1% | growth (IGROV1 ovarian): 45.8% | growth (OVCAR-3 ovarian): 70.3% | growth (HS 578T breast): 58.8% | growth (NCI/ADR-RES ovarian): 60.6% | growth (T-47D breast): 24.8% | growth (BT-549 breast): 44.9% | growth (MDA-MB-435 melanoma): 62.5% | growth (SW-620 colon): 58.5% | growth (MCF7 breast): 34.7% | growth (HCT-116 colon): 31.5% | growth (HCC-2998 colon): 86% | growth (KM12 colon): 57.1% | growth (MDA-MB-468 breast): 47.1%

CN(C)c1ccnc(CNCCSC2(c3ccc(C(F)(F)F)cc3)c3ccccc3C=Cc3ccccc32)c1
growth (SR leukemia): -53% (active) | growth (RPMI-8226 leukemia): -48.9% (active) | growth (OVCAR-8 ovarian): -77.2% (active) | growth (OVCAR-5 ovarian): 1.89% (active) | growth (OVCAR-4 ovarian): 13% | growth (SK-OV-3 ovarian): 8.64% (active) | growth (IGROV1 ovarian): 9.31% (active) | growth (OVCAR-3 ovarian): -40.5% (active) | growth (HS 578T breast): -18% (active) | growth (NCI/ADR-RES ovarian): -73.6% (active) | growth (T-47D breast): -60.8% (active) | growth (BT-549 breast): -6.19% (active) | growth (MDA-MB-435 melanoma): -78.3% (active) | growth (SW-620 colon): -82.8% (active) | growth (MCF7 breast): -89.2% (active) | growth (HCT-116 colon): -37.8% (active) | growth (HCC-2998 colon): -93.9% (active) | growth (KM12 colon): -31.5% (active) | growth (MDA-MB-468 breast): -57.7% (active)

C#CCOc1cc(N(CC)CC)ccc1C(C(=O)NC(C)(C)C)N(C(=O)C1CCc2cc(F)ccc2O1)c1ccc(F)cc1 (stereo unspecified)
growth (SR leukemia): 26.7% | growth (RPMI-8226 leukemia): 25.4% | growth (OVCAR-8 ovarian): 52.4% | growth (OVCAR-5 ovarian): 69.7% | growth (OVCAR-4 ovarian): 51% | growth (SK-OV-3 ovarian): 62.4% | growth (IGROV1 ovarian): 68.2% | growth (OVCAR-3 ovarian): 47.9% | growth (HS 578T breast): 64.4% | growth (NCI/ADR-RES ovarian): 56.8% | growth (T-47D breast): 40.3% | growth (BT-549 breast): 50.9% | growth (MDA-MB-435 melanoma): 54.4% | growth (SW-620 colon): 58.6% | growth (MCF7 breast): 20.2% | growth (HCT-116 colon): 27.1% | growth (HCC-2998 colon): 71.9% | growth (KM12 colon): 25.7% | growth (MDA-MB-468 breast): 33.2%

CCOC(=O)C1=C(N)N(c2ccccc2)C2=C(C(=O)CC(C)(C)C2)C1c1ccc(N2CCOCC2)cc1 (stereo unspecified)
growth (SR leukemia): 83.8% | growth (RPMI-8226 leukemia): 96.2% | growth (OVCAR-8 ovarian): 97.1% | growth (OVCAR-5 ovarian): 101% | growth (OVCAR-4 ovarian): 101% | growth (SK-OV-3 ovarian): 102% | growth (IGROV1 ovarian): 108% | growth (OVCAR-3 ovarian): 113% | growth (HS 578T breast): 95.1% | growth (NCI/ADR-RES ovarian): 100% | growth (T-47D breast): 93.7% | growth (BT-549 breast): 103% | growth (MDA-MB-435 melanoma): 104% | growth (SW-620 colon): 101% | growth (MCF7 breast): 90.7% | growth (HCT-116 colon): 99.1% | growth (HCC-2998 colon): 108% | growth (KM12 colon): 105% | growth (MDA-MB-468 breast): 89.6%

CCN(CC)c1ccc(/C=N/Nc2nc(-c3ccc(C)cc3)cs2)c(O)c1
growth (SR leukemia): 92.9% | growth (RPMI-8226 leukemia): 74.3% | growth (OVCAR-8 ovarian): 86.8% | growth (OVCAR-5 ovarian): 93.2% | growth (OVCAR-4 ovarian): 89.7% | growth (SK-OV-3 ovarian): 108% | growth (IGROV1 ovarian): 96.3% | growth (OVCAR-3 ovarian): 92.1% | growth (HS 578T breast): 108% | growth (NCI/ADR-RES ovarian): 92.5% | growth (T-47D breast): 68.7% | growth (BT-549 breast): 71.9% | growth (MDA-MB-435 melanoma): 96.7% | growth (SW-620 colon): 99.1% | growth (MCF7 breast): 67.8% | growth (HCT-116 colon): 72.9% | growth (HCC-2998 colon): 106% | growth (KM12 colon): 94.6% | growth (MDA-MB-468 breast): 66.7%

CCCCSc1nc(NCCc2c[nH]c3ccccc23)c(C#N)c(-c2ccc(F)cc2)n1
growth (SR leukemia): 5.24% (active) | growth (RPMI-8226 leukemia): 49.7% | growth (OVCAR-8 ovarian): 75.1% | growth (OVCAR-5 ovarian): 97.3% | growth (OVCAR-4 ovarian): 76.1% | growth (SK-OV-3 ovarian): 83% | growth (IGROV1 ovarian): 92.3% | growth (OVCAR-3 ovarian): 74.3% | growth (HS 578T breast): 58.3% | growth (NCI/ADR-RES ovarian): 58.2% | growth (T-47D breast): 48.5% | growth (BT-549 breast): 101% | growth (MDA-MB-435 melanoma): 73.1% | growth (SW-620 colon): 60.4% | growth (MCF7 breast): 44.8% | growth (HCT-116 colon): 26.5% | growth (HCC-2998 colon): 64.9% | growth (KM12 colon): 32% | growth (MDA-MB-468 breast): 69.8%

Cc1cc(=O)oc2cc(OCCCCOc3ccc(/C=C/C(=O)Nc4ccccc4N)cc3)ccc12
growth (SR leukemia): 56.4% | growth (RPMI-8226 leukemia): 18.7% | growth (OVCAR-8 ovarian): 85.2% | growth (OVCAR-5 ovarian): 84.8% | growth (OVCAR-4 ovarian): 73.1% | growth (SK-OV-3 ovarian): 92.1% | growth (IGROV1 ovarian): 81.7% | growth (OVCAR-3 ovarian): 64.9% | growth (HS 578T breast): 118% | growth (NCI/ADR-RES ovarian): 74.3% | growth (T-47D breast): 31.4% | growth (BT-549 breast): -23.9% (active) | growth (MDA-MB-435 melanoma): 78.3% | growth (SW-620 colon): 71.9% | growth (MCF7 breast): 18.6% | growth (HCT-116 colon): 45.6% | growth (HCC-2998 colon): 89% | growth (KM12 colon): 31.2% | growth (MDA-MB-468 breast): 34.2%

O=C(c1ccccc1)c1ccc2nc(-c3cccc(Cl)c3)[nH]c2c1
growth (SR leukemia): 117% | growth (RPMI-8226 leukemia): 114% | growth (OVCAR-8 ovarian): 103% | growth (OVCAR-5 ovarian): 107% | growth (OVCAR-4 ovarian): 114% | growth (SK-OV-3 ovarian): 99.9% | growth (IGROV1 ovarian): 113% | growth (OVCAR-3 ovarian): 116% | growth (HS 578T breast): 108% | growth (NCI/ADR-RES ovarian): 104% | growth (T-47D breast): 98.6% | growth (BT-549 breast): 105% | growth (MDA-MB-435 melanoma): 106% | growth (SW-620 colon): 108% | growth (MCF7 breast): 105% | growth (HCT-116 colon): 103% | growth (HCC-2998 colon): 110% | growth (KM12 colon): 108% | growth (MDA-MB-468 breast): 105%
